Compound activity deposited in PubChem BioAssay by several laboratories.
A selection: hits, their analogues and other compounds. The true share with any hit is near 6.2%.
AI-2 QS mod = Vibrio harveyi AI-2 quorum sensing modulators, primary screen, JMH597 strain, luminescence/OD600 ratio. Vibrio harveyi JMH597 AI-2 luminescence/OD600 ratio, 9 h; stronger effect = lower value; strain lacks LuxN and CqsS sensors; 0 = neutral-control median. activity change, % at 7.5 µM. 0.4% of 300,000 active. AID 2094, 2009; in the data active = activity change below about -75%, passing the limit was not always enough;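 note: luminescence divided by OD600 gain over 9 h not by final OD600 alone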
H9c2 protect = cardioprotection against H2O2-induced cell death, primary screen, uHTS, H9c2 cells, ATPLite luminescence. H9c2 cardiomyocytes, H2O2 injury protection, 2 h. AID 588492, 2011. protection from H2O2 cell death, % at 20 µM. 0.63% of 360,000 active;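 active = compounds giving at least 50% protection of heart cells from peroxide-induced death in the single-dose screen, raw or plate-pattern-corrected value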;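 note: 0% = DMSO wells with peroxide and 100% = DMSO wells without peroxide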
SUMO Mot1 rescue = yeast Mot1-301 growth rescue at high temperature, primary screen, SUMOylation pathway inhibitor project, S. cerevisiae, ATP luminescence, 38.5C | 1% of 320,000 active | growth rescue, % at 18.8 µM | AID 2716, 2010 | S. cerevisiae Mot1-301 growth rescue; percent above DMSO median, 100 means doubled;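 active = every valid replicate shows activation above 250% relative to neutral control wells; inactive = the rest, any valid replicate at or below 250%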;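 note: OY570 slx delta 5 strain wells were the positive control but not used for scaling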
AHR activator = AHR activators, primary screen, cell-based, luminescence, luciferase reporter, human; Aryl hydrocarbon receptor (Homo sapiens), P35869; AHR-responsive luciferase reporter cells; activation, % at 5 µM; 2.5% of 320,000 active; AID 2796, 2010; in the data active = activation above about 47%;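 note: 0% = vehicle wells and 100% = reference agonist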
GRIN3A LBD mod = binders of NR3A ligand-binding domain, primary screen, biophysical, differential scanning fluorimetry, uHTS. AID 1259313, 2017. NR3A LBD differential scanning fluorimetry, Tm shift; 0% = protein alone, 100% = glycine-bound protein. Tm shift relative to glycine control, % at 25 µM. 2.5% of 340,000 active. Glutamate receptor ionotropic, NMDA 3A (GRIN3A) ligand-binding domain;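 active = melting temperature shift of at least 10% of the positive control shift, at one fixed dose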
NTR1 ag = agonists of human NTR1, primary screen, imaging, U2OS cells, beta-arrestin-GFP, high content | NTR1-U2OS beta-arrestin-GFP spot imaging, agonist mode | activation, % at 20 µM | AID 493036, 2011 | 0.17% of 330,000 active;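 active = activation at or above 40% of the spot to cytoplasm intensity ratio, with at least 20 cells analyzed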;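 note: 0% = DMSO without peptide and 100% = 100 nM NTR1 peptide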
Target sequence (P30989 whole entry, looked up): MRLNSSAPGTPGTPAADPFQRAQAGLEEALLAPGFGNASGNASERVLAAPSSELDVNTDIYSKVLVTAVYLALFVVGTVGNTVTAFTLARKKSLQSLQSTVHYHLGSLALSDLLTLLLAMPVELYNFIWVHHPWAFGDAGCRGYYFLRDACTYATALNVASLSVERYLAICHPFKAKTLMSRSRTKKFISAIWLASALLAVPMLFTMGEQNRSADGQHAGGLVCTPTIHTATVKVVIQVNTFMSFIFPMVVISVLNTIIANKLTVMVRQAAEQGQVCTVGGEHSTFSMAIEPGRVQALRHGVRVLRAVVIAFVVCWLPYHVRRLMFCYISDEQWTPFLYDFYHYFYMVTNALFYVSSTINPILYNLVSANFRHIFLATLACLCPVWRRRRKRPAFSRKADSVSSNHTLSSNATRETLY
* = called active by the depositor; i = inactive; / = no result shown.

SMILES | AI-2 QS mod | H9c2 protect | SUMO Mot1 rescue | AHR activator | GRIN3A LBD mod | NTR1 ag
C[C@H](CO)N1C[C@H](C)[C@@H](CN(C)S(=O)(=O)c2cccs2)Oc2ccc(NS(=O)(=O)c3ccccc3)cc2C1=O | / | 10.5 | -15.4 | -0.8 | 0.6 | -0.5
Cc1cccc(OC(C)C(=O)Nc2ccc3c(c2)OCCO3)c1 (stereo not drawn) | / | 7.1 | / | / | -9.4 | /
Cc1ccc(OCCN2CCC2(C)C(=O)Nc2ccc3c(c2)OCCO3)cc1 (stereo not drawn) | / | -5.2 | / | / | / | /
CN(CCOc1ccccc1)CC(=O)Nc1ccc(Br)cc1F | 21.0 | -4.6 | -19.2 | 3.2 | -0.9 | 1.1
CCn1c(C)cc(/C=C2/SC(=S)NC2=O)c1C | 47.1 | -1.7 | 4.0 | 4.0 | -0.1 | -1.3
Nc1ccc2oc(-c3cc(Br)ccc3Cl)nc2c1 | -0.1 | 1.0 | 11.1 | 49.5* | -0.2 | 1.7
Cc1ccc(Nc2nc3ccccc3s2)c(C)c1 | -14.1 | -12.2 | 18.4 | 22.9 | -7.4 | 0.8
Fc1cccc(NC(=S)Nc2ccc(Br)cc2)c1 | 13.4 | -29.7 | 69.7 | -0.6 | 27.3* | 3.4
Cc1ccc(Nc2ccc(C(F)(F)F)cc2[N+](=O)[O-])cc1 | 14.1 | -8.4 | -22.8 | 0.0 | 11.2* | 2.9
NC(=O)c1ccc(NC(=O)COC(=O)c2c3c(nc4ccccc24)/C(=C\c2cccs2)CCC3)cc1 | 39.9 | 54.5* | 4.7 | -2.6 | 4.1 | 17.2
Oc1ccc2ccccc2c1CNc1ccc(Br)cc1 | 16.8 | / | 37.8 | 27.1 | 14.9* | 1.9
CN(C)/C=N/c1nc2ccc3c(c2s1)CCCC3 | 37.6 | -8.0 | 8.3 | 63.3* | -0.9 | 0.0
COc1cccc(C(=O)/C=C/Nc2ccc(S(=O)(=O)Nc3cccc(C(C)=O)c3)cc2)c1 | 15.9 | -23.8 | i | 7.9 | 12.6* | 2.5
COc1ccccc1-c1cc(NC=O)c2ncc(-c3cccc(C(=O)N(C)C)c3)n2c1 | / | 8.0 | / | / | / | /
COc1ccc(-c2nc3c4ccccc4[nH]c(=O)n3n2)cc1 | 10.3 | 28.9 | 10.4 | 111.7* | 1.9 | 4.6
Cc1ccc(-c2n[nH]c(=O)c3ccccc23)cc1S(=O)(=O)Nc1ccccc1 | 23.1 | 83.2* | -29.7 | 2.1 | -25.4 | -1.0
CCC(=O)N1CCCC(C)(C(=O)NS(=O)(=O)c2cccs2)C1 (stereo not drawn) | / | 2.1 | / | / | / | /
O=S(=O)(Nc1ccc(-c2nc3cccnc3s2)cc1)c1ccccc1F | -0.8 | 6.8 | 26.7 | 56.4* | -5.1 | 1.1
O=C(Nc1ccc(Cl)cc1)C1C2CCC3C(CCC21)C3(Cl)Cl (stereo not drawn) | / | -7.8 | / | / | 4.8 | /
O=C(Nc1cccnc1)c1ccc2nc(-c3ccccc3)c(-c3ccccc3)nc2c1 | 16.5 | 27.3 | / | 9.7 | -18.6 | 17.2
COc1cc([N+](=O)[O-])cc(/C=N/NC(=O)C(C)Nc2cccc(C)c2)c1O (stereo not drawn) | 37.9 | 30.4 | -0.9 | 2.0 | -8.3 | 0.3
CCCCCn1c(=O)[nH]c2cc(C(=O)NCCCN3CCCCC3CC)ccc2c1=O (stereo not drawn) | / | 4.3 | -7.2 | 1.9 | -0.6 | -0.3
COc1ccc(Cl)cc1N(CC(=O)N1CCCCCC1)S(C)(=O)=O | 16.2 | -5.9 | -7.4 | 12.0 | 0.2 | 2.3
COCCNc1nc(Nc2ccc(Cl)cc2F)c2sccc2n1 | / | -0.2 | / | / | / | /
CCOC(=O)c1[nH]c2cc3c(cc2c1NC(=O)CN1CCCC1)OCO3 | 28.6 | 1.3 | 1.5 | 58.3* | 2.2 | 1.8
COc1ccc(-c2csc(NC(=O)CSc3nc(SC)ns3)n2)cc1 | 32.4 | -21.9 | 13.7 | 58.3* | 6.8 | 7.1
COc1ccc(C(=O)Nc2ccc(NC(=O)c3ccccc3OC)nc2)cc1 | -1.6 | 34.4 | 40.8 | -9.6 | 24.9* | 13.1
CCc1nnc(NC(=O)C=C(C)C)s1 | 9.6 | 21.2 | -2.0 | 2.5 | -2.5 | 0.6
